Experimental data: PubChem BioAssay AID2733 (National Center for Advancing Translational Sciences (NCATS), 2010)
Records with an inconclusive call do not appear. Active and inactive are the calls of the source. Calls come from the whole dose curve; as a rule, active = well fitted inhibition curve with a large enough effect; inconclusive = small, poorly fitted or top-dose-only effect; inactive = flat fitted curve, though single readings scatter.

Test: High Content Assay for Compounds that inhibit the Assembly of the Perinucleolar Compartment: PC3M Cytotoxicity
Conditions: PC3M cells, ATPLite luminescence viability, 24 h; series mostly up to 46.1 µM; activity change, negative = cytotoxicity: at the top concentration
In short: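 ATPLite luminescent ATP readout after 24 h compound exposure at 37 C of PC3M-GFP reporter cells, 2000 per well. Compounds pinned as 23 nl of stock, in duplicate; controls camptothecin and DMSO.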

Row | SMILES | activity change, negative = cytotoxicity | Potency
1 | N=c1c2c(-c3ccccc3)c(-c3ccccc3)n(Cc3ccccc3)c2ncn1CCCO | -10.9% (inactive) | –
2 | CCN=c1scc(-c2ccccc2)n1/N=C/c1ccccn1 | – | 10 µM (active)
3 | COc1ccc(-c2csc(NC(=O)c3ccc(OCC(=O)N4CCOCC4)c(OC)c3)n2)cc1 | -19.6% (inactive) | –
4 | CC12CCC(C(=O)NC(c3ccccc3)c3ccccc3)(OC1=O)C2(C)C (stereo not given) | -16.5% (inactive) | –
5 | O=C(Nc1ccc(NC(=O)C2CC2)cn1)c1ccccc1Cl | – | 28.2 µM (active)
